Results: PubChem BioAssay AID1259417 (TB Discovery Research, Infectious Disease Research Institute, 2018)
Among all 1,100 compounds or so, about 760 (69%) were called active. How the calls were made is not given here. The set was probably picked from earlier hits. The list shows a part of the results.

Assay: M. tuberculosis growth inhibition, HTS (AID 1259417);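 further: bacteria grown with compound for 5 days at 37 °C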
Details: stronger effect = higher value, concentration not given here
[1] = M. tuberculosis DsRed fluorescence growth inhibition
[2] = M. tuberculosis growth inhibition

SMILES	inhibition [1]	inhibition [2]
CCn1c(COc2cccc3ccccc23)nnc1SCC(=O)OC1CCCCC1	42.4% (active)	80.7%
Cc1ccc(C(=O)NCCC2=CCCCC2)cc1Br	86.6% (active)	67.2%
Cc1ccc(S/C=C\C(=O)c2ccccc2)cc1	36.8% (active)	37.6%
Cc1ccc(C)c(N=Nc2nc3ccccc3n2C)c1	100% (active)	99.1%
Cc1ccc(NC(=S)c2ccccn2)cc1	101% (active)	101%
Cc1cccc(C(=O)N2N=C(c3ccc(Br)cc3)CC2(O)C(F)(F)F)c1 (stereo not given)	12.2% (active)	41%
COc1ccc(Cc2nnc(SCC(=O)Nc3ccc(C(C)C)cc3)o2)cc1	6.85% (inactive)	9.66%
O=C(COc1ccc(Cl)cc1)Nc1ccc(Cc2ccncc2)cc1	-0.257% (inactive)	-2.75%
O=C(CSc1nnc(Cc2ccccc2)o1)NCCc1ccccc1	63.5% (active)	42%
CCOC(=O)N1CCN(CCC(=O)c2ccc(Cl)cc2)CC1	25.5% (active)	58.7%
CC(=O)N1CCN(c2ccc(NC(=S)NC(=O)c3cc4ccccc4o3)cc2)CC1	3.83% (inactive)	-6.94%
C=CCc1cc(C)ccc1OCCCCn1ccnc1	99.4% (active)	100%
COc1ccc(Cn2c(=O)c3c(n4cnnc24)-c2ccccc2CC32CCCCC2)cc1	21.7% (inactive)	2.83%
Cc1cccc(NC(=O)c2cc(-c3cccs3)nc3ccccc23)n1	8.52% (inactive)	22.7%
COc1cccc(NC(=O)c2c(NC(=O)c3cccc(C)c3)sc3c2CCC3)c1	-1.15% (inactive)	-10.7%
COC(=O)c1ccc(N2C(=O)CC(N(CCc3ccccc3)C(=S)Nc3ccccc3)C2=O)cc1 (stereo not given)	2.64% (inactive)	-9.4%
CCc1c(C)c2ccc(OCC(=O)OC)c(C)c2oc1=O	49.4% (active)	89.1%
Cc1ccc(NC(=O)c2cc3cc(Cl)cc(Cl)c3oc2=O)c(C)c1	9.67% (active)	43.2%
O=C1NC(=NN=Cc2ccccc2O)SC1Cc1ccc(F)cc1 (stereo not given)	99.2% (active)	98.8%
O=C(COc1ccc2c(-c3ccccc3)cc(=O)oc2c1)OC1CCCCC1	11.7% (active)	53.3%
O=S1(=O)C=CC2ON=C(c3ccc(C(F)(F)F)cc3)C21 (stereo not given)	99.5% (active)	96.8%
Cc1ccc2oc(-c3cc(NC(=O)Cc4ccccc4)ccc3Cl)nc2c1	88% (active)	49.9%
CCc1cccc2sc(N(CCCn3ccnc3)C(=O)c3cccs3)nc12	88.1% (active)	97.7%
COc1ccccc1C(=O)Nc1nnc(-c2cc(C)ccc2C)o1	-3.37% (inactive)	-7.24%
NC1CCN(c2nc3c(cc2F)c(=O)c(C(=O)O)cn3-c2ccc(F)cc2F)C1 (stereo not given)	98.3% (active)	98.4%
CN(C)c1ccc(NC(=O)c2ccncc2)cc1	98% (active)	100%
COC(=O)COc1ccc2c(=O)c(-c3ccccc3OC)coc2c1	16.1% (active)	38.3%
CC(=N/N=C1\NC(=O)C(Cc2ccc(F)cc2)S1)c1ccc(Cl)cc1 (stereo not given)	8.19% (inactive)	-27.8%

SMILES	inhibition [1]	inhibition [2]
CC(C(=O)OCc1ccccc1)n1cnc2scc(-c3ccc(Br)cc3)c2c1=O (stereo not given)	-4.93% (inactive)	-4.92%
CCc1cccc2c(C(=O)COC(=O)c3ccc([N+](=O)[O-])s3)c[nH]c12	91.9% (active)	95.3%
CCOc1ccc2c3c(c(=O)oc2c1OCC)CCCC3	31.8% (active)	41.4%
CCCCCCc1cc2cc(C(=O)NC)c(=N)oc2cc1O	-2.33% (inactive)	-16.9%
Cc1ccc(Nc2nnc(SCC(=O)Nc3cccnc3Cl)s2)cc1C	3.89% (inactive)	-3.4%
Cc1ccc(Cl)cc1N1CCN(CC(O)COc2ccc(C(=O)c3ccccc3)cc2)CC1 (stereo not given)	16.7% (inactive)	1.47%
O=C1C(Cl)=C(Nc2ccccc2O)C(=O)N1c1ccc(Cl)c(Cl)c1	95.4% (active)	94.6%
COC(=O)CSc1ccnc2cc(Cl)ccc12	27% (active)	74.4%
O=C(Nc1nnc(-c2ccccc2Cl)o1)c1cccc(Oc2ccccc2)c1	94% (active)	93.2%
CCCOc1ccc(Nc2cc(C)nc3ccc(Cl)cc23)cc1	101% (active)	101%
O=C(Nc1nnc(-c2ccc(Cl)cc2)o1)c1ccccc1Br	12.4% (active)	44.2%
COc1ccc(CCNc2cc(C)nc3c(-c4ccccc4)c(C)nn23)cc1OC	98.5% (active)	98.9%
COC(=O)COc1ccc(-c2ccc(C)cc2)cc1	35.7% (active)	70.9%
CCC(C)c1ccc(OCCn2ccnc2)cc1 (stereo not given)	99.2% (active)	99.6%
CCC(=Nc1ccccc1O)C1=C(O)CC(c2ccccc2)CC1=O (stereo not given)	98.9% (active)	98.8%
CCOC(=O)c1ccc2nc(C)cc(Nc3ccc(N4CCCCC4)cc3)c2c1	100% (active)	100%
COC(=O)c1sc(NC(=O)c2c(F)c(F)c(F)c(F)c2F)c(C(N)=O)c1C	98.6% (active)	96.9%
COCCCNC(=O)c1c(NC(=O)c2ccccc2OC)sc2c1CCCC2	2.12% (inactive)	-22.4%
COc1ccc(OC(C)C(=O)Nc2ccc(I)cc2)cc1 (stereo not given)	76% (active)	79.3%
O=[N+]([O-])c1ccc(-c2[nH]c(-c3cccs3)nc2-c2ccccc2)cc1	-27% (inactive)	4.73%
O=C(Nc1nnc(-c2ccc3c(c2)CCCC3)o1)c1ccccc1Cl	-2.21% (inactive)	-7.28%
CCn1ccnc1CN(C)Cc1cn(-c2cccc(C)c2)nc1-c1cccc(F)c1	18.2% (inactive)	15.5%
CCOC(=O)c1cc(-c2csc(COc3ccccc3Cl)n2)on1	98.1% (active)	98.8%
O=C(Nc1nnc(-c2ccc3c(c2)CCCC3)o1)c1ccccc1Br	2.76% (inactive)	-9.29%
[O-][n+]1onc2c3cc(-c4ccccc4)nnc3ccc21	80.6% (active)	96.7%
CC(C)(C)C(=O)Nc1nnc(-c2cc(Cl)ccc2Cl)o1	80.9% (active)	86.9%
COC(=O)COc1ccc(C=C(C#N)c2nc3ccccc3[nH]2)cc1	59.4% (active)	79.9%
